Reference: PubChem BioAssay (EPA / NIEHS)
Records with an inconclusive call do not appear. Activity calls are given as the source filed them. How the source made its calls: active means hit-call score of the fitted dose curve at least 0.9, where 1 is the maximum; inconclusive means response in the unintended direction; inactive means score below 0.9.

Key:
[1] = TOX21_p53_BLA_p2_viability: Viability Assessment in the Tox21 HCT-116 p53 Agonism Beta-lactamase Assay, Phase 2 (AID 2283591);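 further: actives lower the ATP signal meaning cytotoxicity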
Method in brief: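 Cytotoxicity readout: CellTiter-Glo ATP luminescence, 30 min at room temperature, after the beta-lactamase read. Cells were HCT116 exposed 16 h at 37C to compounds pin-transferred at 217-fold dilution from DMSO stocks.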

[2] = biological target: Cellular tumor antigen p53 (Homo sapiens) (UniProt P04637); assay: TOX21_p53_BLA_p2_ratio: Tox21 HCT-116 p53 Agonism Beta-lactamase Assay, Ratio, Phase 2 (AID 2283592)
Sequence of Cellular tumor antigen p53 (Homo sapiens) (P04637 whole entry, looked up): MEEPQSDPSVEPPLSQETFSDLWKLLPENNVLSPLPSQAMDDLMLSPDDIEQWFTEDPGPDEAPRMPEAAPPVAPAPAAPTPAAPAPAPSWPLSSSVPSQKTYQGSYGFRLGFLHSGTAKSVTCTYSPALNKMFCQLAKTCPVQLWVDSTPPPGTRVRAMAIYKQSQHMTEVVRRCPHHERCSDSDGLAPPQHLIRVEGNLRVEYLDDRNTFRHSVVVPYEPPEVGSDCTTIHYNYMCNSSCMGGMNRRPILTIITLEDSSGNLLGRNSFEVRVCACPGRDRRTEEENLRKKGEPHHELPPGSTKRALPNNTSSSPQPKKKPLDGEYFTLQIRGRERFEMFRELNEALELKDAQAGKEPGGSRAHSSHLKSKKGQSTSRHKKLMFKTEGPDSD
Method in brief: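 Readout: blue/green (460/530 nm) FRET emission ratio after 2 h CCF4-AM loading at room temperature, excitation 405 nm. HCT116 p53 bla cells, 16 h compound exposure at 37C, 5% CO2; agonist direction fitted against DMSO baseline.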

[3] = TOX21_p53_BLA_p3_viability: Viability Assessment in the Tox21 HCT-116 p53 Agonism Beta-lactamase Assay, Phase 3 (AID 2283593);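 further: cells exposed to compound for 16 h before reading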
Method in brief: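 Cellular ATP was quantified by CellTiter-Glo luminescence, read after 30 min at room temperature. Beforehand, HCT116 cells (4000/well) received compound 5 h post-seeding, 217-fold diluted from DMSO, then incubated 16 h at 37C.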

[4] = biological target: Cellular tumor antigen p53 (Homo sapiens) (UniProt P04637); assay: TOX21_p53_BLA_p3_ratio: Tox21 HCT-116 p53 Agonism Beta-lactamase Assay, Ratio, Phase 3 (AID 2283596)
Method in brief: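 Cells were seeded at 4000/well, rested 5 h at 37C, then dosed with DMSO compound solutions (217-fold dilution) for 16 h. CCF4-AM substrate was loaded for 2 h at room temperature, and the 460/530 nm emission ratio was fitted for gain of signal versus DMSO.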

[5] = TOX21_p53_BLA_p4_viability: Viability Assessment in the Tox21 HCT-116 p53 Agonism Beta-lactamase Assay, Phase 4 (AID 2283597);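 further: hits lower the luminescence signal meaning cytotoxicity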
Method in brief: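 ATP content by CellTiter-Glo luminescence, 30 min RT, read after the beta-lactamase ratio step. Cells: HCT116, 4000/well, compound added after 5 h, exposure 16 h at 37C. Signal loss = reduced viability.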

[6] = biological target: Cellular tumor antigen p53 (Homo sapiens) (UniProt P04637); assay: TOX21_p53_BLA_p5_ratio: Tox21 HCT-116 p53 Agonism Beta-lactamase Assay, Ratio, Phase 5 (AID 2283599)
Method in brief: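 Beta-lactamase reporter ratio (blue 460 nm over green 530 nm, 405 nm excitation) after 2 h CCF4-AM loading, in HCT-116 cells exposed 16 h at 37 C to compounds pinned at 217-fold dilution. Increases relative to DMSO baseline scored.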

[7] = TOX21_p53_BLA_p5_viability: Viability Assessment in the Tox21 HCT-116 p53 Agonism Beta-lactamase Assay, Phase 5 (AID 2283600)
Method in brief: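 ATP luminescence (CellTiter-Glo, 30 min, RT) served as the viability read-out, with loss of signal indicating cytotoxicity. Compounds in DMSO were pinned at a 217-fold dilution onto 4000 cells/well and incubated 16 h, 37C.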

[8] = biological target: Cellular tumor antigen p53 (Homo sapiens) (UniProt P04637); assay: TOX21_p53_BLA_p4_ratio: Tox21 HCT-116 p53 Agonism Beta-lactamase Assay, Ratio, Phase 4 (AID 2283601)
Method in brief: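 Signal is the blue/green (460nm/530nm) ratio of cleaved versus uncleaved CCF4-AM substrate, read after 2 h substrate loading. Cells were HCT116 carrying the p53-responsive beta-lactamase reporter, dosed 16 h at 37C, 5% CO2; CellTiter-Glo measured in parallel.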

[9] = biological target: Thyroid hormone receptor alpha (Rattus norvegicus) + Thyroid hormone receptor beta (Rattus norvegicus) (UniProt P18113+P63059); assay: TOX21_TR_LUC_GH3_Antagonist_Followup: Tox21 GH3 Thyroid Hormone Receptor Antagonism Luciferase Follow-Up Assay (AID 2283942)
Method in brief: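 Loss of T3-driven (1.0 nM final) reporter activity in GH3 cells was read by ONE-Glo luminescence after 24 h incubation at 37C; 15-point compound series spanned 92 uM to 5nM final, 1,500 cells/well.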

[10] = biological target: THRA (gene 7067) (UniProt P10827); assay: TOX21_TRA_COA_Antagonist_Followup_ratio: Tox21 Thyroid Hormone Receptor alpha Antagonism through Coactivator Recruitment Follow-Up Assay, Ratio (AID 2283953)
Sequence of THRA (gene 7067) (P10827 whole entry, looked up, the tested form may be a part): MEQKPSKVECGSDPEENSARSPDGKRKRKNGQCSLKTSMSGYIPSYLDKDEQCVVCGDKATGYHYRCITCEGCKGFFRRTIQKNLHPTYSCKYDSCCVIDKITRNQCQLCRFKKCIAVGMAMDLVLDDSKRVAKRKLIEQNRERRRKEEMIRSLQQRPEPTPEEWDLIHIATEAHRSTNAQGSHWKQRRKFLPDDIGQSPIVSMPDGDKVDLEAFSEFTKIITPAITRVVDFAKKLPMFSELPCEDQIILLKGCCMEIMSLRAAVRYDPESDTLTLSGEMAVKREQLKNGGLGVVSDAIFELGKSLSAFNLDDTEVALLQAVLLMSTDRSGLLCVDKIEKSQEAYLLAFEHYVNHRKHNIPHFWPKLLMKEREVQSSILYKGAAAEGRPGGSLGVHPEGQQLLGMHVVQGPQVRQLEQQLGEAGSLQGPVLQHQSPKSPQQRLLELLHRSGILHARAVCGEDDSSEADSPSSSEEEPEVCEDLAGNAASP
Method in brief: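 GST-TRα LBD 2.5 nM, BSA 0.10%, + cpd; then FITC-SRC-2 peptide 200 nM + Tb-anti-GST Ab 2 nM. TR-FRET ratio 520/495 nm. Norm: DMSO = 0%, T3 = 100%.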

[11] = biological target: THRB (gene 7068) (UniProt P10828); assay: TOX21_TRB_BLA_Antagonist_Followup_ratio: Tox21 Thyroid Hormone Receptor beta Antagonism Beta-lactamase (BLA) Follow-Up Assay, Ratio (AID 2283958)
Sequence of THRB (gene 7068) (P10828 whole entry, looked up, the tested form may be a part): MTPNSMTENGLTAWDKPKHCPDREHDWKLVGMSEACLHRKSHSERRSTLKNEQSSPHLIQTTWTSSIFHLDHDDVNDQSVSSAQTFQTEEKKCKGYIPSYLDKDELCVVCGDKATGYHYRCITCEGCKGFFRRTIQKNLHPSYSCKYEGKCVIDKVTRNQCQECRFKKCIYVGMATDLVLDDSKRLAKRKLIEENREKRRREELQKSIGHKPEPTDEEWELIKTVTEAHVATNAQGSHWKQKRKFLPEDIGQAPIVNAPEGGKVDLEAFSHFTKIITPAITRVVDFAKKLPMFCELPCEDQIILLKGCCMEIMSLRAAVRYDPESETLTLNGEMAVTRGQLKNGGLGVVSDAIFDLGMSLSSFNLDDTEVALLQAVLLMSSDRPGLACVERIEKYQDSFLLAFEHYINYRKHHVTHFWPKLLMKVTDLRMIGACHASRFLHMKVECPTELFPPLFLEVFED
Method in brief: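 Beta-lactamase reporter ratio (460/530 nm, CCF4-AM substrate, 2 h room temperature) was read in TRb-bla HEK293T cells after 18 h compound treatment (11 concentrations, triplicate) at 37C in 2% charcoal-stripped FBS medium. Loss of signal fitted against DMSO.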

[12] = TOX21_TRB_BLA_Antagonist_Followup_viability: Viability Assessment in the Tox21 Thyroid Hormone Receptor beta Antagonism Beta-lactamase (BLA) Follow-Up Assay (AID 2283961)
Method in brief: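 Viability read as CellTiter-Glo ATP luminescence (loss of signal = cytotoxicity) in the same plates as the TRβ-bla readout. TRβ-LBD/GAL4 UAS-bla HEK293T cells were exposed to compounds, 11 concentrations in triplicate, for 18 h at 37C/5% CO2.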

[13] = biological target: THRB (gene 7068) (UniProt P10828); assay: TOX21_TRB_COA_Antagonist_Followup_ratio: Tox21 Thyroid Hormone Receptor beta Antagonism through Coactivator Recruitment Follow-Up Assay, Ratio (AID 2283967)
Method in brief: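 Coactivator recruitment to the GST-tagged TRb ligand-binding domain (5.0 nM) was read as the 520/495 nm TR-FRET ratio, using 200 nM fluorescein SRC-2 peptide and 2 nM terbium anti-GST. Scaled between DMSO and T3 wells; loss of signal fitted.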

[14] = biological target: Retinoic acid receptor RXR-alpha (Homo sapiens) (UniProt P19793); assay: TOX21_TR_RXR_BLA_Antagonist_Followup_ratio: Tox21 Thyroid Hormone Receptor beta Retinoid X Receptor alpha (RXRa) Antagonism Beta-lactamase (BLA) Follow-Up Assay, Ratio (AID 2283972)
Sequence of Retinoic acid receptor RXR-alpha (Homo sapiens) (P19793 whole entry, looked up, the tested form may be a part): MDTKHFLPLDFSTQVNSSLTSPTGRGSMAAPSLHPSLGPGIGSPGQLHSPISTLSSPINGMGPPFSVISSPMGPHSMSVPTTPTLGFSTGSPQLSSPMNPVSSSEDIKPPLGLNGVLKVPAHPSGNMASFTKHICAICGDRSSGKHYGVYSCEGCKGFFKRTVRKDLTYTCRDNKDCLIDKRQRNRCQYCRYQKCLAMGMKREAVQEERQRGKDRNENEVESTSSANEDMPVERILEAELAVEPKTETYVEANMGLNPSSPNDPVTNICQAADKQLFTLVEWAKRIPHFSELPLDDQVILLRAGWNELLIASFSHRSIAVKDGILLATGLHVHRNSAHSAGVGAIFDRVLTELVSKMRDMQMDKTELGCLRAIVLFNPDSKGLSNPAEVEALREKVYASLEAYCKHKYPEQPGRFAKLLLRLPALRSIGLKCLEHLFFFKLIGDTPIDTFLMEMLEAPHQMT
Method in brief: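 Beta-lactamase reporter readout as cleaved/uncleaved substrate ratio (460:530 nm) after 2 h substrate loading at room temperature. GAL4-RXRa bla HEK293T cells were exposed 16 h at 37C to 11-point compound series; loss of signal scored against DMSO baseline.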

[15] = TOX21_TR_RXR_BLA_Antagonist_Followup_viability: Viability Assessment in the Tox21 Thyroid Hormone Receptor beta Retinoid X Receptor alpha (RXRa) Antagonism Beta-lactamase (BLA) Follow-Up Assay (AID 2283979)
Method in brief: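 Follow-up compounds (11 concentrations, triplicate) were incubated 16 h at 37C/5% CO2 with HEK293T RXRa-bla cells seeded at 2,500/well in charcoal-stripped-serum medium. ATP content by CellTiter-Glo luminescence gave viability; curves fitted in both directions against DMSO.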

[16] = biological target: PGR (gene 5241) (UniProt P06401); assay: TOX21_PR_BLA_Followup_Antagonist_ratio: Tox21 HEK293 Progesterone Receptor (PR) Antagonism Beta-lactamase Follow-Up Assay, Ratio (AID 2283934);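 further: PR-UAS-bla HEK293T cells stimulated with 1 nM R5020 agonist for 16 hr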
Sequence of PGR (gene 5241) (P06401 whole entry, looked up): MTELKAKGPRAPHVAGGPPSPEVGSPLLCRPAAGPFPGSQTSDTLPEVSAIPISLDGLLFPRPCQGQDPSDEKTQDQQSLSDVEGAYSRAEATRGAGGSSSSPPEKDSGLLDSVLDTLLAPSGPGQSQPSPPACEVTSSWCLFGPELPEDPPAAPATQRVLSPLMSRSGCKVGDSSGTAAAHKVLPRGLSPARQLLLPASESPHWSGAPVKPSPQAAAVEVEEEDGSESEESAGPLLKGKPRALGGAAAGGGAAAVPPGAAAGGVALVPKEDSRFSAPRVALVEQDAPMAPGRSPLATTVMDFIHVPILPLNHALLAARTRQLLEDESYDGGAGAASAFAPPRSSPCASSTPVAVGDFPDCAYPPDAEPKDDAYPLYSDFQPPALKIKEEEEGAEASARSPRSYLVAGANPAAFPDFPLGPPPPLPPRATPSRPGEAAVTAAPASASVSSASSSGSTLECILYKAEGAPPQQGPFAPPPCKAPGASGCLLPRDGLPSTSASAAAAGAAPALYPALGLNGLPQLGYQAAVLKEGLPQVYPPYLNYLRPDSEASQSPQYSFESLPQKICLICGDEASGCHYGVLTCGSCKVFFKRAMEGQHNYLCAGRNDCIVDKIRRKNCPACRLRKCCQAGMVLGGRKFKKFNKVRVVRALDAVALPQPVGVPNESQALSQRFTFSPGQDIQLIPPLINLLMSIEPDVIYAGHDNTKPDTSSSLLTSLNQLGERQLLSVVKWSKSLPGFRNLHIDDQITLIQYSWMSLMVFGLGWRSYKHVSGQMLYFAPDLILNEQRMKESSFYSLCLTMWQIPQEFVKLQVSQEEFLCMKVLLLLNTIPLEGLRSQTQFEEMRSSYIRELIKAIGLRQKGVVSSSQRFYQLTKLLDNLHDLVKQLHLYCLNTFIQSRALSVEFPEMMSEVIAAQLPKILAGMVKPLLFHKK
Method in brief: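 Readout is the blue/green (ch2/ch1) substrate cleavage ratio after 2 hours at room temperature, following 16 hr co-treatment of PR-bla HEK293T cells with compound and 1nM promegestone. Multiplexed CellTiter-Glo viability flags cytotoxicity; DMSO baseline.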

[17] = TOX21_PR_BLA_Followup_Agonist_viability: Viability Assessment in the Tox21 HEK293 Progesterone Receptor (PR) Agonism Beta-lactamase Follow-Up Assay (AID 2283935);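 further: signal loss means lower viability so actives are cytotoxic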
Method in brief: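 Run multiplexed with the beta-lactamase FRET read, this endpoint measures ATP by CellTiter-Glo luminescence (30 min, room temperature). PR-UAS-bla HEK293T cells received compound 6 hr after plating and were then incubated 16 hr at 37C in 2% stripped serum.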

[18] = TOX21_PR_BLA_Followup_Antagonist_viability: Viability Assessment in the Tox21 HEK293 Progesterone Receptor (PR) Antagonism Beta-lactamase Follow-Up Assay (AID 2283936);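 further: cells exposed to compound with R5020 agonist for 16 h; hits lower the luminescence signal meaning cytotoxicity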
Method in brief: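 PR-UAS-bla HEK293T cells in medium with 2% charcoal-stripped FBS were treated with compounds plus R5020 for 16 hr at 37C. After the beta-lactamase read, CellTiter-Glo was added to the same wells and luminescence read after 30 min at room temperature.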

[19] = biological target: PGR (gene 5241) (UniProt P06401); assay: TOX21_PR_LUC_Followup_Antagonist: Tox21 HEK293 Progesterone Receptor (PR) Antagonism Luciferase Follow-Up Assay (AID 2283938);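 further: curve fitted upward as signal gain over DMSO baseline despite antagonist label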
Method in brief: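 Luminescence from ONE-Glo reagent, measured after 30 min at room temperature, served as readout. Cells (HEK293 carrying PR-A-luc) had been treated 16 h at 37C with DMSO-dissolved compounds. Activity was fitted against DMSO controls.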

[20] = TOX21_PR_LUC_Followup_Antagonist_viability: Viability Assessment in the Tox21 HEK293 Progesterone Receptor (PR) Antagonism Luciferase Follow-Up Assay (AID 2283940)
Method in brief: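 Viability counter-readout: cellular ATP measured by luciferase luminescence after 16 h compound exposure at 37C of HEK293-PR-A-luc cells, which had been cultured in charcoal-stripped serum and seeded 5 h beforehand.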

SMILES: Cc1cc(Nc2ccccc2C(=O)O)ccc1Cl
- outcome [1]: inactive
- AC50 [2]: 8.52 µM (active)
- outcome [3]: inactive
- outcome [4]: inactive
- AC50 [5]: 31.9 µM (active)
- AC50 [6]: 17.4 µM (active)
- outcome [7]: inactive
- AC50 [8]: 23 µM (active)
- outcome [9]: inactive
- outcome [10]: inactive
- AC50 [11]: 51.5 µM (active)
- outcome [12]: inactive
- outcome [13]: inactive
- outcome [14]: inactive
- outcome [15]: inactive

SMILES: NC(=O)n1c(O)c(C(=O)c2cccs2)c2cc(Cl)ccc21
- outcome [1]: inactive
- AC50 [2]: 26.9 µM (active)
- outcome [3]: inactive
- AC50 [4]: 20.4 µM (active)
- outcome [5]: inactive
- AC50 [6]: 34.4 µM (active)
- outcome [7]: inactive
- outcome [8]: inactive
- outcome [16]: inactive
- outcome [17]: inactive
- outcome [18]: inactive
- AC50 [19]: 17.3 µM (active)
- outcome [20]: inactive

SMILES: C=CC(=O)Nc1cc2c(Nc3ccc(F)c(Cl)c3)ncnc2cc1OCCCN1CCOCC1
- outcome [1]: inactive
- outcome [2]: inactive
- AC50 [3]: 38.7 µM (active)
- AC50 [4]: 25.4 µM (active)
- outcome [5]: inactive
- outcome [6]: inactive
- outcome [7]: inactive
- AC50 [8]: 7.82 µM (active)

SMILES: Cc1onc(-c2c(F)cccc2Cl)c1C(=O)N[C@@H]1C(=O)N2[C@@H]1SC(C)(C)[C@@H]2C(=O)O
- outcome [1]: inactive
- outcome [2]: inactive
- outcome [3]: inactive
- outcome [4]: inactive
- outcome [5]: inactive
- outcome [6]: inactive
- outcome [7]: inactive
- outcome [8]: inactive

SMILES: CC(C)(C)CC(C)(C)c1ccc(O)c(Cc2ccc(Cl)cc2Cl)c1
- AC50 [1]: 23 µM (active)
- AC50 [2]: 35.4 µM (active)
- AC50 [3]: 20.1 µM (active)
- AC50 [4]: 30.9 µM (active)
- AC50 [5]: 10.9 µM (active)
- AC50 [6]: 28.1 µM (active)
- AC50 [7]: 13.8 µM (active)
- outcome [8]: inactive

SMILES: CCCCC(CC)COCCCN (stereo unspecified)
- outcome [1]: inactive
- outcome [2]: inactive
- outcome [3]: inactive
- outcome [4]: inactive
- outcome [5]: inactive
- outcome [6]: inactive
- outcome [7]: inactive
- outcome [8]: inactive

SMILES: CC[C@H]1OC(=O)[C@H](C)C(=O)[C@H](C)[C@@H](O[C@@H]2O[C@H](C)C[C@H](N(C)C)[C@H]2O)[C@](C)(OC)C[C@@H](C)C(=O)[C@H](C)[C@H]2N(CCCCn3cnc(-c4cccnc4)c3)C(=O)O[C@]12C
- outcome [1]: inactive
- outcome [2]: inactive
- outcome [3]: inactive
- outcome [4]: inactive
- outcome [5]: inactive
- outcome [6]: inactive
- outcome [7]: inactive
- outcome [8]: inactive

SMILES: C#C[C@]1(OC(C)=O)CC[C@H]2[C@@H]3CCC4=C/C(=N/O)CC[C@@H]4[C@H]3CC[C@@]21CC
- AC50 [1]: 37.2 µM (active)
- AC50 [2]: 40.4 µM (active)
- AC50 [3]: 38.7 µM (active)
- AC50 [4]: 42.8 µM (active)
- AC50 [5]: 38.2 µM (active)
- AC50 [6]: 40.6 µM (active)
- AC50 [7]: 37.1 µM (active)
- AC50 [8]: 39.5 µM (active)
